Results taken from PubChem BioAssay (NCI).
This is part of a sample that, as a whole, favours compounds with a hit. Of some 83,000 tested, about 20% had one in any assay.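 Compound tested at a single concentration for 48 hours in 96-well plates; a percent growth value below 10 was scored as active.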 The source made the active and inactive calls.

system: MDA-MB-468 breast; assay: NCI-60 one-dose screen, 48 h (100 = growth as untreated, 0 = no growth, -100 = all killed); details: 10 µM unless noted

Q: For `O=C1/C(=C/C(Cl)=C/c2ccccc2)SC(=S)N1CCc1ccc(O)cc1`, which growth is on record?
A: Its growth is -36.2% (active).

Q: For `Cc1ccc(Nc2nnc(-c3cc(-c4ccncc4)n(-c4ccccc4)n3)s2)cc1`, which growth is on record?
A: Its growth is 48.7% (inactive).

Q: How did the growth turn out when `COc1cc2cc(Oc3ccc(NC(=O)c4cc(C(F)(F)F)cc(C(F)(F)F)c4)cc3)c(C)nc2cc1OC` was run?
A: The growth was 22.8% (inactive).

Q: For `CC1=NOCC(=O)N1`, which growth is on record?
A: Its growth is 95.9% (inactive).

Q: `O=S(=O)(NCCNc1nccc(-c2c(-c3cccc(F)c3)nc3sccn23)n1)c1ccc(Br)cc1` was tested. Which growth did it give?
A: The growth was 78.3% (inactive).

Q: Which growth does the source give for `O=S(=O)(NCCNc1nccc(-c2c(-c3ccc(F)cc3)nc3sccn23)n1)c1ccc(F)cc1` here?
A: The growth was 52.1% (inactive).

Q: Which growth does the source give for `C=C1C(=O)O[C@H]2[C@H]1CC/C(Cn1cc(-c3ccc(OC)cc3)nn1)=C\CC[C@@]1(C)O[C@@H]21` here?
A: Its growth is -42.8% (active).

Q: For `NC(N)=Nc1ccc(Oc2cccc(Nc3ccc(Cl)c(C(F)(F)F)c3)c2)cc1`, which growth is on record?
A: Its growth is 4.84% (active).

Q: How did the growth turn out when `Cc1sc2nc(NCc3ccccc3Cl)[nH]c(=O)c2c1C` was run?
A: Its growth is 101% (inactive).

Q: With `FCc1nc2nc(Cl)c(Cl)nc2[nH]1` as the compound, how does the growth read?
A: Its growth is 93.2% (inactive).

Q: Which growth does the source give for `CC(=O)NC(CCC(=O)c1ccccc1)C(=O)O` (stereo not drawn) here?
A: The growth was 93.6% (inactive).

Q: Which growth does the source give for `O=C(Oc1cccc2ccccc12)Oc1cccc2ccccc12` here?
A: The growth was 117% (inactive).

Q: For `O=C1/C(=C/c2ccc(Br)cc2)C=C(c2ccccc2)N1CCc1ccccc1`, which growth is on record?
A: Its growth is 45% (inactive).
